Bioassay records: PubChem, National Center for Advancing Translational Sciences (NCATS)
GLP-1R agonist – activates the human GLP-1 receptor; P43220; HEK293 GLP-1R CRE-luciferase, luminescence, 4-6 h; cells express a hypersensitive GLP-1R form; Potency, µM (doses to about 45.6 µM), most hits filed as activators; hit rate 0.007% among 380,000; AID 624172
Target sequence (P43220 whole entry, looked up): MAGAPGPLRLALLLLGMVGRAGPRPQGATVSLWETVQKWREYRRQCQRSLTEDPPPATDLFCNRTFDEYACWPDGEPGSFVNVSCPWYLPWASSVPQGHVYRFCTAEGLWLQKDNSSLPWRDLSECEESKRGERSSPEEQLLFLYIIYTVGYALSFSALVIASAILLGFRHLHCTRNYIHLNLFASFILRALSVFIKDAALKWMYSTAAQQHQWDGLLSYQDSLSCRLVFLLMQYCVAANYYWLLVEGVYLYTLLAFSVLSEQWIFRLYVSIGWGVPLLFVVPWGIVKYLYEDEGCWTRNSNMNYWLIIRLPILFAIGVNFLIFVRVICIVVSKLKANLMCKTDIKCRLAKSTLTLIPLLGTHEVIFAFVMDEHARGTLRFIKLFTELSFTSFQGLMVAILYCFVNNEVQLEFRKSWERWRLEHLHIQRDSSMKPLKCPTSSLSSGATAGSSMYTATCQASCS
GLP1R inv ag – inverse agonists of human GLP-1 receptor | P43220 | HEK293 GLP-1R CRE-luciferase, luminescence, 24 h; GLP-1R form is constitutively active | Potency, µM (titrated, usually from 38.3 µM), actives largely listed as inhibitors | hit rate 1.6% among 410,000 | AID 624417; further: nearly all actives have a fitted effect of over 55% in size
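Stable HEK293 clone (constitutively active GLP-1R + cAMP-response luciferase); 200 cells/uL plated, 12 h pre-culture, compound 24 hr, 37 deg C/5% CO2; detection reagent 12 min RT; luminescence.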
HEK293 tox – cytotoxicity in counter-screen for GLP-1R inverse agonists. HEK293 cAMP-luciferase reporter cells, luminescence, 24 h. Potency, µM (top dose mostly 38.3 µM), usual class: inhibitors. hit rate 0.13% among 410,000. AID 624418;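 further: loss of luciferase light is scored as toxicity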
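Luminescence readout: signal drop marks cytotoxicity. Plated cells grew 12 h at 37 °C, 5% CO2, received 23 nL compound for 24 h, then got luciferase reagent, read after 12 min at RT.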
TRPML1 inh – inhibitors of human TRPML1 channel | Q9GZU1 | TRPML1-inducible cells, Ca2+ dye fluorescence, FDSS; active compounds read low; inhibition of EC80 agonist-evoked calcium signal | activity change, negative = inhibition, % (no concentration beside the values) | hit rate 0.02% among 390,000 | AID 624415; in the data active means activity change below about -50%; inconclusive means between about -30% and that limit;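 further: stimulus is agonist 54-4 at its EC80 concentration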
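TRPML1-DL cells, Tet-induced overnight (~16 h, 37 °C) at 1,500 cells/well, were loaded with Ca8 no-wash dye plus quencher for 45-90 min at room temperature. Compounds were pinned during FDSS kinetic reading; agonist 54-4 at EC80 (4 uM final) then added.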
TRPML1 agonist – agonists of human TRPML1 channel. TRPML1-expressing cells, Ca2+ dye fluorescence, FDSS. activation, % (no concentration beside the values). hit rate 0.12% among 410,000; in the data active means activation above about 50%; inconclusive means mostly about 30% to 49%
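In this qHTS format, compounds were pin-transferred onto Ca8-dye-loaded TRPML1-DL cells induced with Tet overnight, and intracellular Ca2+ fluorescence was recorded kinetically for 110 s after a 10 s baseline. A subsequent 4uM final 54-4 (EC80) addition followed by a second 110 s read served as the antagonist phase.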
Hits are given with their value; - = inactive; ? = inconclusive; . = no result given. Most compounds without a hit are left out; they make up all but 1.8% or so of the library. Unless noted, the call rests on the fitted dose curve; in most records, active means well fitted curve in the direction sought with a large enough effect; inconclusive means small, poorly fitted or top-dose-only effect, or another doubt; inactive means no such curve, though single readings can be large; an effect the other way counts as inactive or inconclusive.

SMILES	GLP-1R agonist	GLP1R inv ag	HEK293 tox	TRPML1 inh	TRPML1 agonist
CCCCCCN1C[C@H](n2cc(-c3ccc(F)cc3)nn2)[C@@H](O)C[C@@H]1c1ccccc1	-	-	-	-	-
CCN(CC(=O)NCc1ccc(Cl)cc1)C(=O)c1cnc(Cl)c(Cl)c1	-	?	-	-	-
COc1ccccc1CNC(=O)c1c[nH]c2ccc(S(=O)(=O)Nc3cc(C)cc(C)c3)cc2c1=O	.	?	-	-	-
CC(C)NC(=NCc1ccc(Cl)cc1Cl)Nc1ccccc1	-	7.94µM	-	-	-
CCCCCc1ccc(OCCCC[n+]2ccccc2)c(CCCCC)c1	-	6.31µM	?	-	-
COc1ccc(CNc2nc(-c3ccc(OC)cc3)cc(C(F)(F)F)n2)cc1	-	6.31µM	-	-	-
CCN(C(=O)Cn1c(SCc2ccccc2F)nc2cccnc21)c1ccccc1	.	-	-	-	-
Cc1cccc(N2CCN(S(=O)(=O)c3cc(-c4cc(C)no4)ccc3C)CC2C)c1 (configuration not stated)	-	3.98µM	-	-	-
CN(C)c1ccc(CNC(=O)C2CCCN(S(=O)(=O)c3ccc4c(c3)CCCC(=O)N4)C2)cc1 (configuration not stated)	.	-	-	-	-
CC(NC(=O)/C(=C/c1ccc(OC(F)F)cc1)c1ccccc1)c1ccccc1 (configuration not stated)	-	4.47µM	-	-	-
CC(C)(C)NC(=O)C(c1c[nH]c2ccccc12)N(C(=O)Cn1nnc(-c2ccc(Cl)cc2)n1)c1ccccc1F (configuration not stated)	-	5µM	-	-	-
CN(C)S(=O)(=O)c1ccc(N2C(=O)CC2(/C=C/c2ccccc2)C(=O)NC2CCCC2)cc1 (configuration not stated)	-	-	-	-	-
C[C@@H]1[C@H](c2ccccc2)OCCS(=O)(=O)N1Cc1ccccc1Br	.	.	.	.	-
Cc1ccc(C(=O)c2c(C)oc3c2C(=O)C(=O)c2ccccc2-3)cc1	-	?	5.01µM	-	-
O=c1[nH]cnc2n[nH]nc12	.	.	.	.	-
O=C(c1cc2ccccc2[nH]1)c1cc2cc(O)ccc2[nH]1	.	.	.	.	-
COc1ccc(S(=O)(=O)Nc2ccccc2)cc1	-	-	-	-	-
COc1ccc(CCNC(=O)Cn2cc(S(=O)(=O)Cc3ccccc3F)c3ccccc32)cc1OC	.	-	-	-	-
Cc1cc(C)cc(NC(=O)c2sc3nc(-c4cc5ccccc5oc4=O)[nH]c(=O)c3c2C)c1	.	-	-	-50	-
O=C1N[C@@H](Cc2ccccc2)C(=O)N2[C@H]1C[C@]1([C@]34C[C@H]5C(=O)N[C@@H](Cc6ccccc6)C(=O)N5[C@H]3N(S(=O)(=O)c3ccccc3)c3ccccc34)c3ccccc3N(S(=O)(=O)c3ccccc3)[C@H]21	-	-	-	-	-
CC1CCCC2(C1)NC(=S)N(c1ccccc1)N2 (configuration not stated)	-	5µM	-	-	-
CCN(CC)CCNC(=O)COc1ccc(OC)cc1	-	-	-	-	-
CCc1nn(CC(=O)NCCCN(CC(C)C)CC(C)C)c(=O)c2cc3sc(C)cc3n12	.	-	-	-	-
COc1ccc(Oc2c(C=O)c3ccccc3n2C)cc1	-	10µM	-	-	-
Cn1cc(S(=O)(=O)N2CCCCCC2)cc1C(=O)N1CCN(c2cccc(C(F)(F)F)c2)CC1	-	?	-	-	-
SMILES	GLP-1R agonist	GLP1R inv ag	HEK293 tox	TRPML1 inh	TRPML1 agonist
CCOC(=O)C1=C(c2ccccc2)NC(N)=NC1c1ccc(OCc2ccc(C(=O)OC)cc2)cc1 (configuration not stated)	-	8.9µM	?	.	.
O=C1N[C@@H](Cc2ccccc2)C(=O)N2CCCC12 (some centres not stated)	-	-	-	-	-
C/C(CCc1oc2ccc(Br)cc2c1-c1ccc(C)o1)=N/O	-	10µM	-	-	-
Cn1c(N)c(-c2ccccc2)c2ccc([N+](=O)[O-])cc2c1=O	-	-	-	-	83
CCCCN(Cc1ccccc1)c1ncnc2nc[nH]c12	-	?	-	-	-
O=[N+]([O-])c1ccc(SNc2ccccc2)c([N+](=O)[O-])c1	-	11.2µM	?	-	-
CCc1cccc(NC(=O)CSc2n[nH]c(-c3ccccc3Cl)n2)c1	.	-	-	-	-
C[C@@H]1CC=C[C@H]2[C@H]1C(=O)N(Cc1ccccc1)[C@H]2c1ccc(-c2ccc(N(C)C)cc2)cc1F	-	7.94µM	-	-	-
CCc1nn(CC(=O)NCCCN(CC)CC)c(=O)c2cc3sc(C)cc3n12	-	10µM	-	-	-
COc1ccccc1CNC(=O)C1(NC(=O)Nc2ccc(C)cc2)CCCCC1	-	8.9µM	-	-	-
C[C@@H]1CC=C[C@H]2[C@H]1C(=O)N(Cc1ccccc1)[C@H]2c1cccc([N+](=O)[O-])c1	-	7.08µM	-	-	-
CC(C)=C1C2CCC1C1C(=O)N(NC(=O)COc3ccc(C(C)(C)C)cc3)C(=O)C21 (configuration not stated)	-	7.1µM	-	-	-
CCOC(=O)C(Cc1nc(OCc2ccccc2)cc(OCc2ccccc2)n1)=NO	-	?	-	-	-
Cc1ccc(S(=O)(=O)/C(=C/Cl)NC(=O)c2ccccc2)cc1	-	10µM	6.31µM	-	-
Cc1cccc(C)c1NC(=O)CN(C)C(=O)C1CCN(c2ncnc3sc(C)c(C)c23)CC1	-	?	-	-	-
Cc1ccc(C)c(N2CCN(CCCNC(=O)Cn3cccc3C(=O)c3ccccc3)CC2)c1	-	5.01µM	-	-	-
COc1ccc(N2C(=O)C(CC(=O)Nc3ccc(Cl)cc3)N(Cc3ccc4c(c3)OCO4)C2=O)cc1 (configuration not stated)	.	?	-	-	-
CSc1ccccc1NC(=O)CSCc1ccc(C)cc1	-	5.01µM	-	-	-
O=C1CC(=C(c2ccccc2)c2ccccc2)C(=O)N1CCCCN1CCN(c2ccccc2)CC1	-	1.3µM	?	-	-
Cc1c(O)ccc2c1OC(C)(C)CC2	.	.	.	.	-
CC(C)COC(=O)N1C(COCc2ccccc2)CCC=CS1(=O)=O (configuration not stated)	.	.	.	-	-
FC(F)(F)COc1nc(OCC(F)(F)F)nc(N2CCN(c3ccccc3)CC2)n1	-	5.01µM	-	-	-
CCOC(=O)c1cccc(NC(=S)NCc2ccc(C)cc2)c1	-	7.9µM	-	-	-
CCN1CCN(c2ccc(S(=O)(=O)N3CCCCC3)cc2NC(=O)/C=C/c2ccc(OC(F)F)cc2)CC1	-	7.08µM	?	-	-
COc1ccc(/C=N\n2nnc3ccccc32)cc1	-	5.62µM	-	-	-
CCOc1ccc(/C=C/C(=O)Nc2ccc3nc(N(CC)CC)cc(C)c3c2)cc1OC	.	?	-	-	-
COc1ccc(NC(=O)c2sc3nc(-c4cc5ccc(OC)cc5oc4=O)[nH]c(=O)c3c2C)cc1	.	-	-	-	-
